These results are taken from PubChem BioAssay (NCATS).

Records with an inconclusive call do not appear. Calls of active or inactive are those of the source. The call rests on the fitted dose curve; in most records, active means well fitted cell-killing curve with a large enough effect; inconclusive means small, poorly fitted or top-dose-only effect; inactive means flat fitted curve, though single readings scatter.
Potency means the concentration at half of the fitted maximal effect.

The nature of the assay: qHTS of pediatric cancer cell lines to identify multiple opportunities for drug repurposing: Primary screen for BT-12 cells (AID 1347101). Further: nearly all actives have a fitted effect of over 25% in size. To be noted: BT-12 viability, CellTiter-Glo luminescence, 48 h; series mostly up to 57.3 µM. The text has this:
Drug repurposing or repositioning has been offered as a strategy for drug development in oncology programs. This approach has special potential for childhood cancers and other rare or orphan diseases, where the expected return on new drug development has been a disincentive to pharmaceuticals.
In this project we exploit the poly-pharmacology of drugs to discover new indications via phenotypic screening of a panel of 19 well-characterized cell lines derived from solid tumors seen in children and adolescents. The goal is to identify approved drugs with previously unrecognized anticancer properties that has the potential to reveal new mechanisms and biological processes involved in carcinogenesis or drug resistance. We employed a titration-based paradigm (quantitative high-throughput screening or qHTS), where all compounds were tested at multiple concentrations for their effect on cell viability. Concentration-response curves (CRCs) were derived directly from the primary screen, and both potency and efficacy values were used to identify compounds with robust bioactivity profiles. We screened the NIH Chemical Genomics Center (NCGC) Pharmaceutical Collection (NPC) and Mechanism Interrogation Plate (MIPE) small molecule collections of approved and investigational compounds against these cell lines; and measured metabolically active cells after 48 hours of compound treatment as a proxy for cell viability.
Assay Submitter: Nathalia J. Martinez, National Center for Advancing Translational Sciences, National Institutes of Health, Rockville, MD, USA; email: natalia.martinez@nih.gov
[1] Shen, M et al. Quantitative high-throughput phenotypic screening of pediatric cancer cell lines identifies multiple opportunities for drug repurposing. Oncotarget 2017 Dec 19;9(4):4758-4772. PMID 29435139.
The cells were obtained from University of North Carolina (UNC), Pediatric Preclinical Testing Program (PPT), and Coriell Institute (CI).
qHTS cell viability assay:
Cells were assayed in growth media at a density of 500-1,000 cells/well. Five microliters of cells were dispensed into 1,536-well, white, solid-bottom, TC-treated plates (Greiner Bio One) using a multidrop dispenser and incubated at 37 degrees C, 5% CO2, under a humidified atmosphere for 5 hours. Twenty-three nanoliters of compounds and controls (neutral control DMSO or positive control bortezomib at final concentration of 2.3 µM) were subsequently transferred by Kalypsys pintool. For primary screens, the MIPE collection was tested at 11-point dilutions (final concentrations range from 0.78 nM to 46 µM) and the NPC collection at 8-point dilutions (final concentrations range from 0.59 nM to 46 µM). Compounds tested in follow-up screens were assayed at 11-point dilutions. Cells were incubated for 48 hours, followed by addition of 3 µL of CellTiter-Glo (Promega). After a 15 min incubation at room temperature, samples were analyzed for luminescence intensity using a ViewLux High-throughput CCD imager equipped with clear filters.
In general terms: Quantitative high-throughput screening tests each substance at several concentrations.
Consider `C1Cc2[nH]nc(-c3nn[nH]n3)c2C1`, for which the Potency result is “inactive”. In the case of `COc1cc2ncn(-c3cc(OCc4ccccc4C(F)(F)F)c(C(N)=O)s3)c2cc1OC`, the Potency was 21.7 µM (active).

Take `O=C(Cc1ccc(-c2ccc(OCCN3CCOCC3)cc2)cn1)NCc1ccccc1`: the Potency was 0.0385 µM (active). In the case of `CC[C@@H]1C(=O)N(C)c2cnc(Nc3ccc(C(=O)NC4CCC(N5CCN(CC6CC6)CC5)CC4)cc3OC)nc2N1C(C)C` (stereo not given in full) it was 6.11 µM (active); in that of `c1ccc2c(CCNc3ccc(Nc4ccncc4)cc3)c[nH]c2c1`, 21.7 µM (active). For `CC[C@H]1CN2CCc3cc(OC)c(OC)cc3[C@H]2C[C@@H]1C[C@@H]1NCCc2cc(OC)c(OC)cc21`, the Potency is 0.193 µM (active).

As to `O=C(Nc1nc2cccc(-c3ccc(CN4CCS(=O)(=O)CC4)cc3)n2n1)C1CC1`, the Potency is 27.3 µM (active).

Turning to `COc1c(N2C[C@@H]3CCCN[C@H]3C2)c(F)cc2c(=O)c(C(=O)O)cn(C3CC3)c12`, the Potency entry was “inactive”. `CC[C@@]1(O)C(=O)OCc2c1cc1n(c2=O)Cc2cc3cc(O)ccc3nc2-1`: the Potency is 0.385 µM (active). As for `O=C(O)[C@H](Cc1c[nH]c2ccccc12)N1C(=O)c2ccccc2C1=O`, the entry is “inactive”; as for `CC[C@@H]1C(=O)N(C)c2cnc(Nc3ccc(C(=O)NC4CCN(C)CC4)cc3OC)nc2N1C1CCCC1`, 0.172 µM (active); as for `Cc1cc(C(=O)N2CCN(c3cccc(Cl)c3)CC2)n(-c2ccccc2)n1`, 6.85 µM (active). For `Nc1ccn([C@@H]2CS[C@H](CO)O2)c(=O)n1`, the Potency result was “inactive”.

For `Cn1cc(-c2[nH]c3cc(NC(=O)[C@H](N)C4CCCCC4)cc4c3c2C=NNC4=O)cn1`, the Potency result was “inactive”. Consider `O=C(C=Cc1c(C(=O)O)[nH]c2cc(Cl)cc(Cl)c12)Nc1ccccc1`, for which the Potency entry is “inactive”. In the case of `N#CCNC(=O)c1ccc(-c2ccnc(Nc3ccc(N4CCOCC4)cc3)n2)cc1`, the Potency is 17.2 µM (active). Turning to `CN(C)c1nc(Cc2ccc(NC(=O)c3ccc4ccccc4c3)cc2)nc(Cl)c1CC(=O)O`, the Potency entry is “inactive”. `CN(C)CCCN=c1c2ccccc2n(C)c2[nH]c(=O)n(C)c(=O)c12`: the Potency was 7.69 µM (active).

Consider `CC(NCc1ccc2c(c1)nc(NC(=O)c1ccc(-c3cn[nH]c3)s1)n2CC(C)(C)O)C(C)(C)C` (stereo not given), for which the Potency was 0.968 µM (active).

Turning to `C=C1C(=CC=C2CCC[C@]3(C)[C@@H]([C@H](C)C=C[C@H](C)C(C)C)CC[C@@H]23)C[C@@H](O)C[C@@H]1O`, the Potency is 2.17 µM (active). Turning to `C[C@@H](Oc1cc(-n2cnc3ccc(CN4CCN(C)CC4)cc32)sc1C(N)=O)c1ccccc1C(F)(F)F`, the Potency is 24.3 µM (active). In the case of `COc1cc(C(C)C)c2c(c1)S(=O)(=O)N(COc1cc(=O)n3cccc(OCCN4CCCCC4)c3n1)C2=O` it was “inactive”; in that of `COc1ccc(F)c(F)c1C(=O)c1cnc(NC2CCN(S(C)(=O)=O)CC2)nc1N`, 3.43 µM (active); in that of `COc1ccc(C(=O)CC2(O)C(=O)Nc3c(Cl)ccc(Cl)c32)cc1` (stereo not given), 3.43 µM (active).

With `Cc1cc(Nc2cc(N3CCN(C)CC3)nc(C=Cc3ccccc3)n2)n[nH]1`, the Potency was 7.89 µM (active). Turning to `Cc1cnc(Nc2ccc(F)cc2Cl)nc1-c1c[nH]c(C(=O)N[C@H](CO)c2cccc(Cl)c2)c1`, the Potency is 0.432 µM (active).

Consider `Nc1ncnc2c1c(-c1cccc(OCc3ccccc3)c1)cn2C1CC(CN2CCCC2)C1` (stereo not given), for which the Potency was 27.3 µM (active). Take `CCCCCCCCCC(=O)N[C@@H](Cc1c[nH]c2ccccc12)C(=O)N[C@H](CC(N)=O)C(=O)N[C@@H](CC(=O)O)C(=O)N[C@@H]1C(=O)NCC(=O)N[C@@H](CCCN)C(=O)N[C@@H](CC(=O)O)C(=O)N[C@H](C)C(=O)N[C@@H](CC(=O)O)C(=O)NCC(=O)N[C@H](CO)C(=O)N[C@@H]([C@@H](C)CC(=O)O)C(=O)N[C@@H](CC(=O)c2ccccc2N)C(=O)O[C@@H]1C`: the Potency result is “inactive”. `COc1cc2c(Oc3ccc(-c4cnc(Nc5ccc(F)cc5)n(C)c4=O)cc3F)ccnc2cc1OCCCN1CCOCC1`: the Potency was 21.7 µM (active). For the compound `CCC1=C[C@@H]2CN(C1)Cc1c([nH]c3ccccc13)[C@@](C(=O)OC)(c1cc3c(cc1OC)N(C)[C@@H]1[C@@](O)(C(=O)OC)[C@H](OC(C)=O)[C@]4(CC)C=CCN5CC[C@]31[C@@H]54)C2`, the Potency was 0.0769 µM (active). In the case of `Nc1ccccc1NC(=O)c1ccc(CNC(=O)OCc2cccnc2)cc1` it was 7.69 µM (active). For the compound `CN(C)Cc1c(C(=O)NCCOc2ccc(C(=O)NO)cc2)oc2ccccc12`, the Potency was 3.85 µM (active). As for `COc1cccc2nc(-c3cccs3)nc(NN3C(=O)C=C(C)C3=O)c12`, the figure is 2.73 µM (active); as for `Cc1cc(N2CCOCC2)cc2[nH]c(-c3c(NC[C@@H](O)c4cccc(Cl)c4)cc[nH]c3=O)nc12`, 24.3 µM (active). As to `N#Cc1c(O)c2c(-c3ccc(-c4ccccc4O)cc3)csc2[nH]c1=O`, the Potency result is “inactive”. As for `Cc1coc2c1C(=O)C(=O)c1c-2ccc2c1CCCC2(C)C`, the figure is 21.7 µM (active). For `CCOC(=O)C1=C(C)NC2=C(C(=O)CC(C)(C)C2)C1c1ccc(-c2ccccc2)cc1` (stereo not given), the Potency is 24.3 µM (active). Turning to `CC1=C(CO)C(=O)O[C@@H]([C@@H](C)[C@H]2CC[C@H]3[C@@H]4C[C@H]5O[C@]56[C@@H](O)C=CC(=O)[C@]6(C)[C@@H]4CC[C@]23C)C1`, the Potency was 0.769 µM (active). As for `O=C1CCC[C@@H]2[C@H]3CCC[N+]4([O-])CCC[C@@H](CN12)[C@@H]34` (stereo not given in full), the entry is “inactive”; as for `Cc1ccc(C(=O)Nc2ccc(CN3CCN(C)CC3)c(C(F)(F)F)c2)cc1C#Cc1cnc2cccnn12`, 6.85 µM (active).
